“And” between values parts separate entries of the source, which are not always exact repeats. Equal entries are not always repeated. Records with an inconclusive call do not appear. The source made the active and inactive calls. Unless noted, calls follow the shape of the dose curve; as a rule, active = well fitted curve in either direction with a large enough effect (not every such curve was filed as active); inconclusive = small, poorly fitted or top-dose-only effect, or another doubt; inactive = flat fitted curve, though single readings scatter.
How the values were obtained:
[1] = AP1 Signaling Pathway (AID 357);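 also: ME-180 reporter cells stimulated with EGF at its EC50 level; % is scaled to controls: 0 for no effect and ±100 for the full control effect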
Summary of the method: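 Cells are seeded overnight, exposed to compound titrations and an EC50 level of EGF for 5 hours at 37 °C, then loaded with CCF4 dye for 2.5 hours. Beta-lactamase activity under the AP-1 element is read as a blue/green ratio.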

[2] = Stat Signaling Pathway (AID 446);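 also: ME-180 cervical cancer cells given 40 pM IL-6 alongside compound; SIE-controlled beta-lactamase reporter measured as 460/530 nm FRET emission ratio; % is scaled to controls: 0 for no effect and ±100 for the full control effect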
Summary of the method: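 Compound effects on IL-6-induced STAT reporter activity were measured in ME-180 cells. After overnight culture, cells were co-treated with 40 pM IL-6 for 5 hrs before beta-lactamase substrate loading at room temperature.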

[3] = molecular target: Glucocorticoid receptor (Homo sapiens) (UniProt P04150); assay: GR-GFP Redistribution (AID 450;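 active = compounds whose dose series gives a full or clear partial fitted curve of increased nuclear translocation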; also: potency is read from the fitted curve at half-maximal effect); conditions: U2OS GR-GFP nuclear translocation, laser cytometry, 2 h
[4] = molecular target: Cytochrome P450 1A2 (Homo sapiens) (UniProt P05177); assay: p450-cyp1a2 (AID 410; calls by dose curve; also: potency is read from the fitted curve at half-maximal effect;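 as to activity change, negative = inhibition: -100% = full effect of reference inhibitor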)
Summary of the method: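 Luminescent demethylation readout: Luciferin-ME (100uM, equal to Km) turned over by 20nM CYP1A2 for 60 min at room temperature after NADPH regeneration addition, following 10 min compound preincubation. Normalization used 57 uM furafylline as full inhibition.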

[5] = molecular target: Glucocorticoid receptor (Homo sapiens) (UniProt P04150); assay: GR-EFC Redistribution (AID 451; calls by dose curve; also: potency is read from the fitted curve at half-maximal effect); conditions: CHO-K1 GR-EFC translocation, beta-gal luminescence, 2 h
Summary of the method: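 Translocation of GR-ED fusion to nuclear EA restores b-gal, read by luminescence after 1 h room-temperature detection. Engineered CHO-K1 biosensor cells, 1,000/well, exposed 2 h at 37 C to titrations up to 46 uM final.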

[6] = molecular target: Mitogen-activated protein kinase 10 (Mus musculus) (UniProt Q61831); assay: JNK3 AlphaScreen Assay (AID 530);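 also: kinase came from lysate of stimulated human HepG2 cells; signal reports phosphorylation of biotinylated GST-cJun 1-79 at Ser73 with 10 µM ATP; % is scaled to controls: 0 for no effect and ±100 for the full control effect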
Summary of the method: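 qHTS titrations with 15 min compound pre-incubation before adding ATP (10 uM final). Read-out: AlphaScreen of Ser73-phosphorylated biotin-GST-cJun using HepG2 lysate JNK3 activated by IL-1β and TNFα.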

[7] = Cell Viability - BJ (AID 421; calls by dose curve;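 also: potency is read from the fitted curve at half-maximal effect; cells exposed to compound for 40 hours at 37 °C before readout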); conditions: BJ fibroblast viability, qHTS
Summary of the method: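 Luminescent ATP signal (CellTiter-Glo, 20 min at room temperature) served as the read-out of viable BJ cells after 40 hours of compound treatment. Responses were scaled between DMSO and 100 uM tamoxifen, and AC50 values were obtained by Hill modeling.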

[8] = Cell Viability - MRC5 (AID 434; calls by dose curve;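 also: potency is read from the fitted curve at half-maximal effect; cells exposed to compound for 40 hours at 37 °C; potency reflects cytotoxicity seen as loss of intracellular ATP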); conditions: MRC5 lung fibroblast viability, qHTS
Summary of the method: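 AC50 values come from Hill-equation fits of intracellular ATP loss, measured by CellTiter-Glo luminescence. Normal lung fibroblasts (MRC5) had 40 hr compound treatment at 37 C, normalized between DMSO and 100 uM tamoxifen.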

[9] = Cell Viability - SK-N-SH (AID 435; calls by dose curve; also: potency is read from the fitted curve at half-maximal effect); conditions: SK-N-SH neuroblastoma cell viability qHTS
Summary of the method: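 Cells seeded at 1500 per well and incubated 5 hr at 37 °C. Compound added, then 40 hr at 37 °C. CellTiter-Glo added, 20 min at room temperature, luminescence read.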

[10] = NFAT Signaling Pathway (AID 444); conditions: Jurkat NFAT-bla M1, carbachol, beta-lactamase ratio, 5 h;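 also: carbachol stimulus at about its EC50 of 1 µM final; % is scaled to controls: 0 for no effect and ±100 for the full control effect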
Summary of the method: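 Read-out: CCF4 FRET ratio (460 nm/530 nm) after 1 h RT dye loading, used for %activity and AC50 from titration series. Cells: Jurkat NFAT-β-lactamase/M1 line, treated with compound plus 1 uM carbachol for 5 h, 37 °C.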

[11] = Cell Viability - N2a (AID 540; active = well fitted curve in the direction sought with a large enough effect; an effect the other way counts as inactive or inconclusive; also: nearly all actives have a fitted effect of over 45% in size; also: potency is read from the fitted curve at half-maximal effect;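 as to activity change, negative = cytotoxicity: plate controls were DMSO alone for no effect and tamoxifen control for full effect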); conditions: N2a mouse neuroblastoma cell viability; activity change, negative = cytotoxicity: at 92.2 µM (top of the series)
Summary of the method: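 CellTiter-Glo ATP luminescence, read 20 min after reagent at room temperature, reported viability following 40 h compound treatment at 37 °C. N2a mouse neuroblastoma cells seeded 1500/well; Hill equation gave AC50.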

[12] = Cell Viability - HUV-EC-C (AID 542; active = well fitted curve in the direction sought with a large enough effect; an effect the other way counts as inactive or inconclusive; also: nearly all actives have a fitted effect of over 35% in size; also: potency is read from the fitted curve at half-maximal effect)
Summary of the method: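 CellTiter-Glo luminescence measured ATP loss in HUV-EC-C cells (1000/well) after 40 hr compound exposure at 37 °C, in complete culture medium. Concentration-response data were Hill-fitted to give AC50.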

[13] = Cell Viability - H-4-II-E (AID 543; active = well fitted curve in the direction sought with a large enough effect; an effect the other way counts as inactive or inconclusive; also: nearly all actives have a fitted effect of over 35% in size; also: potency is read from the fitted curve at half-maximal effect)
Summary of the method: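 CellTiter-Glo luminescence (intracellular ATP) measured after 40 h compound exposure at 37 °C in H-4-II-E rat hepatoma cells seeded at 1500/well. Values are AC50s fitted with the standard Hill equation.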

[14] = Cell Viability - Renal Proximal Tubule (AID 545; active = well fitted curve in the direction sought with a large enough effect; an effect the other way counts as inactive or inconclusive; also: nearly all actives have a fitted effect of over 40% in size; also: potency is read from the fitted curve at half-maximal effect;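 as to activity change, negative = cytotoxicity: 0% = DMSO only and -100% = 100 µM tamoxifen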)
Summary of the method: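 Cytotoxicity is scored as a concentration-dependent drop in cellular ATP in primary rat renal proximal tubule cells exposed for 40 hr. AC50 derives from Hill modelling.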

[15] = molecular target: 3',5'-cyclic-AMP phosphodiesterase 4B (Homo sapiens) (UniProt Q07343); assay: qHTS Assay for Inhibitors of PDE-IV (AID 607; active = well fitted activation curve with a large enough effect in the main read-out, with a control signal flat, not every such curve was filed as active; also: % of control where 0% means no effect)
Summary of the method: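 ACTOne HEK293 cells carry a modified cAMP-gated CNG channel and express endogenous PDE4; plated 1000 cells/well, compounds up to 22.9 uM final. Membrane-potential dye fluorescence (ex 535/em 590) was read; parental cells received 10 uM forskolin + 100 uM RO 20-1724.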

[16] = Cell Viability - Hek293 (AID 427;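 active = compounds whose dose-response curve shows a full or clear partial loss of cell viability, called from curve shape rather than a numeric limit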;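 also: potency is read from the fitted curve at half-maximal effect; cells exposed to compound for 40 hours at 37 °C before reading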); conditions: qHTS
Summary of the method: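 Luminescent ATP read-out (CellTiter-Glo, 20 min RT) after 40 hr compound exposure at 37 °C in complete medium. Signal normalized to DMSO (basal) and 100 uM tamoxifen (100% inhibition); concentration-response fitted with the standard Hill equation to give AC50.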

[17] = Cell Viability - HepG2 (AID 433; calls by dose curve;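 also: potency is read from the fitted curve at half-maximal effect; potency for ATP loss meaning cytotoxicity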); conditions: qHTS
Summary of the method: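 Cytotoxicity is scored as loss of intracellular ATP in HepG2 cells exposed to compounds for 40 h. Concentration-response curves, normalized to DMSO and 100 uM tamoxifen, give AC50 values.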

[18] = Cell Viability - NIH 3T3 (AID 541; active = well fitted curve in the direction sought with a large enough effect; an effect the other way counts as inactive or inconclusive; also: nearly all actives have a fitted effect of over 25% in size; also: potency is read from the fitted curve at half-maximal effect;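 as to activity change, negative = cytotoxicity: plate controls were DMSO alone for no effect and tamoxifen positive control for full effect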)
Summary of the method: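 Intracellular ATP (CellTiter-Glo luminescence, 20 min at room temperature) measured after 40 hr compound exposure at 37 °C of 1000 NIH 3T3 mouse fibroblasts/well in complete medium; AC50 derived by Hill-equation modelling of qHTS concentration-response curves.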

[19] = Cell Viability - SH-SY5Y (AID 544; active = well fitted curve in the direction sought with a large enough effect; an effect the other way counts as inactive or inconclusive; also: nearly all actives have a fitted effect of over 55% in size; also: potency is read from the fitted curve at half-maximal effect)
Summary of the method: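 Cytotoxicity measured via ATP-dependent luciferase luminescence (CellTiter-Glo) following 40 h, 37 °C exposure of 1500 SH-SY5Y cells per well. Concentration-response data were fitted with the standard Hill equation to give AC50.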

[20] = Cell Viability - Mesenchymal (AID 546; active = well fitted curve in the direction sought with a large enough effect; an effect the other way counts as inactive or inconclusive;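 also: cells exposed to compound for 40 hours before reading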; also: potency is read from the fitted curve at half-maximal effect;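 as to activity change, negative = cytotoxicity: 0% = DMSO only and -100% = 100 µM tamoxifen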)
Summary of the method: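 CellTiter-Glo luminescence (intracellular ATP, 20 min room temperature) after 40 hr compound exposure at 37 °C of 1000 glomerulus-derived human kidney mesenchymal cells/well; AC50 values obtained by fitting qHTS concentration-response data to the Hill equation.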

Chain of Cytochrome P450 1A2 (Homo sapiens) (P05177 whole entry, looked up): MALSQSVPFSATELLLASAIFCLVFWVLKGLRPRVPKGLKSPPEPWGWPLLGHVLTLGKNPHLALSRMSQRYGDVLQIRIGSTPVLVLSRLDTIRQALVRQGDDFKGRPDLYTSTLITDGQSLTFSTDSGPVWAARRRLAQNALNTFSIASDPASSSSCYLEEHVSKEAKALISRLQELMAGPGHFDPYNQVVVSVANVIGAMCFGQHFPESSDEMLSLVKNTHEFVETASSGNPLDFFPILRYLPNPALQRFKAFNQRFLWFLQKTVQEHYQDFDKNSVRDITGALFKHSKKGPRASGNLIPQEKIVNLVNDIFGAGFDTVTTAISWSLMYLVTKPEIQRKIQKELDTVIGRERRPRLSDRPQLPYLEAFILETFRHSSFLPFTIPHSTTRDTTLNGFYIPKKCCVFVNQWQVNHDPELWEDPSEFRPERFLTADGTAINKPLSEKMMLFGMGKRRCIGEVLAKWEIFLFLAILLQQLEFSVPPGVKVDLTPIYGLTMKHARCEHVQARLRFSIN
Chain of Glucocorticoid receptor (Homo sapiens) (P04150 whole entry, looked up, the tested form may be a part): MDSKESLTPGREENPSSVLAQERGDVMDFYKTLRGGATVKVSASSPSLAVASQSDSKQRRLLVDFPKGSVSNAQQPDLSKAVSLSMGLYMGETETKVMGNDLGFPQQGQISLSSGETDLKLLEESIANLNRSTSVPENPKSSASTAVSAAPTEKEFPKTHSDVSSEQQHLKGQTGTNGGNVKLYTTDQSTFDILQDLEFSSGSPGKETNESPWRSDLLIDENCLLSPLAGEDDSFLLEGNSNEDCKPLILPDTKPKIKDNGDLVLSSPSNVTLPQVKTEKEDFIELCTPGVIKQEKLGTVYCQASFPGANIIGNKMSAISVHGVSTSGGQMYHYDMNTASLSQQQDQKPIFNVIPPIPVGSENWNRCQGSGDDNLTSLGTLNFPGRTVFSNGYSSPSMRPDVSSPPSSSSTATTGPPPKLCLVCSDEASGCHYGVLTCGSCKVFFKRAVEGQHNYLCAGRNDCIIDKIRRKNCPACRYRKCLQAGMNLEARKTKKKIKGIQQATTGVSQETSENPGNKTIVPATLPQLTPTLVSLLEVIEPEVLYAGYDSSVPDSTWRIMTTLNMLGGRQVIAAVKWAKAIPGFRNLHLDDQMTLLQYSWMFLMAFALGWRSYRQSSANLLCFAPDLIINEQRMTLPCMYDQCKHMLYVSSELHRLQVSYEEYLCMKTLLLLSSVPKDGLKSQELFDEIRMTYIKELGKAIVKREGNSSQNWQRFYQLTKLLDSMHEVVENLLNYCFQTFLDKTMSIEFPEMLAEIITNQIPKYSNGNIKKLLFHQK
Chain of 3',5'-cyclic-AMP phosphodiesterase 4B (Homo sapiens) (Q07343 whole entry, looked up): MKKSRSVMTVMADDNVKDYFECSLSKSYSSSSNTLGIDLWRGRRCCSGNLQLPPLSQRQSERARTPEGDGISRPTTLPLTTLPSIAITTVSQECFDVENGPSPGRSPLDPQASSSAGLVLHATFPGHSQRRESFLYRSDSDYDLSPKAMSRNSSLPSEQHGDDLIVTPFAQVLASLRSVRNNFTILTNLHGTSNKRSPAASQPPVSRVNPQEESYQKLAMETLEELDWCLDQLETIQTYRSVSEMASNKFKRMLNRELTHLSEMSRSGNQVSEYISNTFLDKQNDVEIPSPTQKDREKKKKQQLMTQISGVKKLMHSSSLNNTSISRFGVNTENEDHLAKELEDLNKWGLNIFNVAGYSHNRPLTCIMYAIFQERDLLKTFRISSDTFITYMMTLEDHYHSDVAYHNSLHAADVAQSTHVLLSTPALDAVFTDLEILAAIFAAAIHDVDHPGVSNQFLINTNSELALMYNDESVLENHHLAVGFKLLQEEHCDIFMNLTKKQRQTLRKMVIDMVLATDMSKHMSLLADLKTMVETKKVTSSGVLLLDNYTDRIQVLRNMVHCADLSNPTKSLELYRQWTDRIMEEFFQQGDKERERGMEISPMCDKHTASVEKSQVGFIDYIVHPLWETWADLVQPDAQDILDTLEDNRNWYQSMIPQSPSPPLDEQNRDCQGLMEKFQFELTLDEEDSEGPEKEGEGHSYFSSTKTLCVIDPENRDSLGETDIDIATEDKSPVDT

CN(C)CCCC1(c2ccc(F)cc2)OCc2cc(C#N)ccc21 (stereo unspecified)
inactive: outcome [1] | outcome [2] | Potency [3] > 20.6 µM

CCN(CC)CCOc1ccc(Cc2ccccc2)cc1
active: Potency [4] 12.6 µM
inactive: Potency [3] > 46 µM | Potency [5] > 46 µM | Potency [6]

Cc1cc(O)c2c(c1)C(=O)c1cc(O)cc(O)c1C2=O
inactive: Potency [7] > 92 µM | Potency [8] > 92 µM | activity change, negative = inhibition ([10]; at 38 µM (top of the series)) 7.8% | Potency [3] > 46 µM | Potency [5] > 46 µM | Potency [14] | outcome [15]
active: Potency [4] 3.16 µM and 398 nM | Potency [9] 35 µM | activity change, negative = cytotoxicity [11] -117% | Potency [12] 31.6 µM | Potency [13] 63.1 µM

Oc1ccc(OCc2ccccc2)cc1
active: Potency [4] 1.58 µM
inactive: activity change, negative = inhibition ([10]; at 17.2 µM (top of the series)) -7.24% | outcome [2] | Potency [3] > 20.6 µM | Potency [5] > 20.6 µM | Potency [6] | outcome [15]

CN(C)c1ccc2nc3ccc(=[N+](C)C)cc-3sc2c1
active: Potency [16] 35.6 µM | Potency [17] 4.17 µM | Potency [8] 37.8 µM | Potency [9] 10.9 µM | Potency [11] 2.51 µM | Potency [18] 0.631 µM | Potency [12] 2.51 µM | Potency [13] 7.94 µM | Potency [19] 15.8 µM | Potency [14] 31.6 µM | Potency [20] 31.6 µM

CC(C)Oc1ccc2c(=O)c(-c3ccccc3)coc2c1
inactive: outcome [1] | activity change, negative = inhibition ([10]; at 17.2 µM (top of the series)) 5.32% | outcome [2] | Potency [3] > 20.6 µM

Cc1cccc(CN2CCN(C(c3ccccc3)c3ccc(Cl)cc3)CC2)c1 (stereo unspecified)
inactive: outcome [1] | outcome [2] | Potency [3] > 20.6 µM

CN1CCC(=C2c3ccccc3CCc3sccc32)CC1
inactive: Potency [4] | outcome [2] | Potency [6]

Nc1nc(Cl)nc2c1ncn2[C@H]1C[C@H](O)[C@@H](CO)O1
inactive: outcome [1] | activity change, negative = inhibition ([10]; at 17.2 µM (top of the series)) 16.6% and 27.4% | outcome [2] | Potency [3] > 20.6 µM

CCCCN(CCCC)CCC(O)c1cc2c(Cl)cc(Cl)cc2c2cc(C(F)(F)F)ccc12 (stereo unspecified)
inactive: outcome [1] | activity change, negative = inhibition ([10]; at 17.2 µM (top of the series)) 14.4% | outcome [2] | Potency [3] > 20.6 µM | Potency [5] > 20.6 µM | Potency [6] | outcome [15]

C[C@H](Cc1ccc(O)c(O)c1)[C@@H](C)Cc1ccc(O)c(O)c1
inactive: Potency [3] > 46 µM | Potency [5] > 46 µM | outcome [15]
active: Potency [4] 31.6 µM

O=C1NC(=O)C(c2ccccc2[N+](=O)[O-])=C1Nc1ccc(O)c(Cl)c1
active: Potency [4] 7.94 µM
inactive: activity change, negative = inhibition ([10]; at 38 µM (top of the series)) -15.2% | outcome [2] | Potency [3] > 46 µM | Potency [5] > 46 µM | outcome [15]

O=C(NCCO[N+](=O)[O-])c1cccnc1
inactive: Potency [4] | Potency [3] > 46 µM | Potency [5] > 46 µM | Potency [6] | outcome [15]

CCN(CC)C(=S)SSC(=S)N(CC)CC
inactive: Potency [3] > 46 µM and > 20.6 µM | Potency [5] > 46 µM and > 20.6 µM | Potency [6] | outcome [15]
active: Potency [4] 6.31 µM and 1.58 µM

CC(C)(S)[C@@H](N)C(=O)O
inactive: outcome [1] | outcome [2] | Potency [3] > 20.6 µM

O=c1ccc2ccc(O)c(O)c2o1
inactive: outcome [1] | activity change, negative = inhibition ([10]; at 38 µM (top of the series)) -9.14% | outcome [2] | Potency [3] > 46 µM | Potency [5] > 46 µM | Potency [6] | outcome [15]

O=C(NCC1CCCCN1)c1cc(OCC(F)(F)F)ccc1OCC(F)(F)F (stereo unspecified)
inactive: outcome [1] | activity change, negative = inhibition ([10]; at 17.2 µM (top of the series)) -8.46% | outcome [2]

CC(C)[N+]1(C)[C@@H]2CC[C@H]1CC(OC(=O)C(CO)c1ccccc1)C2 (stereo partly specified)
inactive: outcome [1] | outcome [2]
active: activity change, negative = inhibition ([10]; at 17.2 µM (top of the series)) -79.9%

CC(=O)N1CCN(c2ccc(OC[C@H]3CO[C@](Cn4ccnc4)(c4ccc(Cl)cc4Cl)O3)cc2)CC1
inactive: Potency [3] > 46 µM | Potency [5] > 46 µM

CC(C)c1ccc2c(c1)c(SC(C)(C)C)c(CC(C)(C)C(=O)O)n2Cc1ccc(Cl)cc1
active: Potency [4] 25.1 µM and 31.6 µM
inactive: Potency [3] > 46 µM | Potency [5] > 46 µM | Potency [6] | outcome [15]

CC1Cc2ccccc2N1NC(=O)c1ccc(Cl)c(S(N)(=O)=O)c1 (stereo unspecified)
inactive: outcome [1] | activity change, negative = inhibition ([10]; at 17.2 µM (top of the series)) 6.17% | outcome [2]

CCOC(=O)C1=C(O)C(=O)N(Cc2ccccc2)C1
active: Potency [4] 1 µM
inactive: Potency [3] > 46 µM | Potency [5] > 46 µM

COc1cc(OC)c(C(=O)CCCN2CCCC2)c(OC)c1
inactive: outcome [1] | outcome [2] | Potency [3] > 20.6 µM | Potency [5] > 20.6 µM | Potency [6] | outcome [15]

CS(=O)(=O)OCCCCOS(C)(=O)=O
inactive: Potency [7] > 92 µM | Potency [16] > 92 µM | Potency [17] > 92 µM | Potency [8] > 92 µM | Potency [9] > 92 µM | Potency [6] | Potency [11] | Potency [18] | Potency [12] | Potency [13] | Potency [19] | Potency [14] | Potency [20]

Reference: PubChem BioAssay (NCATS)
